Only some compounds are listed: those with a hit (about 1.8% of all), similar ones and a draw of the others.
LYPLA1 counter = LYPLA1 inhibitors, primary screen, counter-screen for PME1 inhibitor project, biochemical, fluorescence polarization, FP-Rh probe ABPP; Acyl-protein thioesterase 1 (Homo sapiens), O75608; recombinant LYPLA1; inhibition, % at 5.9 µM; hit rate 0.16% among 320,000;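 active = inhibition above the mean of all tested compounds plus 3 SD, set per campaign, cut at about 14% in these data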;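 note: inhibitors block serine hydrolase probe labeling of LYPLA1 so polarization falls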
Fam108B inh = mouse Fam108B serine hydrolase inhibitors, primary screen, counter-screen for RBBP9 inhibitor project, biochemical, fluorescence polarization; recombinant Fam108B, FP-Rh probe fluorescence polarization; inhibition, % at 9.51 µM; hit rate 0.33% among 300,000; AID 1947, 2009;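 active = inhibition above the screen mean inhibition plus 3 SD, computed separately per campaign, cut at about 18% in these data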;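 note: inhibitors lower polarization as less probe binds the enzyme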
PAD4 FP inh = human PAD4 inhibitors, primary screen, biochemical, fluorescence polarization, 1536-well format | Protein-arginine deiminase type-4 (Homo sapiens), Q9UM07 | recombinant PAD4, RCA probe fluorescence polarization | inhibition, % at 6.36 µM | hit rate 0.41% among 330,000 | AID 485272, 2010;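 active = percent inhibition above a cutoff equal to the mean of all tested compounds plus 3 SD, cut at about 15% in these data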
Target sequence (Q9UM07 whole entry, looked up): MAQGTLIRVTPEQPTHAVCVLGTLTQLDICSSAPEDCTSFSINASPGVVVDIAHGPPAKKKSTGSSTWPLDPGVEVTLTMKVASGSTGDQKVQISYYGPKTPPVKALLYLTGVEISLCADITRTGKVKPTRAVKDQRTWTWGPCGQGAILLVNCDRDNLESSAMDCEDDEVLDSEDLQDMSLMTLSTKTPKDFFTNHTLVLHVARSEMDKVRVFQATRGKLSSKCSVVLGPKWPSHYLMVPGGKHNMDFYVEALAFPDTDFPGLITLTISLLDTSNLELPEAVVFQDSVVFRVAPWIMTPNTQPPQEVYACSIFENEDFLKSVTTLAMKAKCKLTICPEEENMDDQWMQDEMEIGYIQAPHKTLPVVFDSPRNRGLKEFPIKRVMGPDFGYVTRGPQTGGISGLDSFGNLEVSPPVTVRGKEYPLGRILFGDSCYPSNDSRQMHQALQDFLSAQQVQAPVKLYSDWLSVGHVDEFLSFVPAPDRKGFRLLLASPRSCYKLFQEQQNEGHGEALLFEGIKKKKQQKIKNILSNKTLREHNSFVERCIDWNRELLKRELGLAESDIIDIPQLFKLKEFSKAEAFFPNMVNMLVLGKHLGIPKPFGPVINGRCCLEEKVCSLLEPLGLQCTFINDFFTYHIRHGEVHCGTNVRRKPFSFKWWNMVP
LYPLA2 inh = LYPLA2 inhibitors, primary screen, counter-screen for PME1 inhibitor project, biochemical, fluorescence polarization, FP-Rh probe ABPP | Acyl-protein thioesterase 2 (Homo sapiens), O95372 | recombinant LYPLA2 | inhibition, % at 5.9 µM | hit rate 0.38% among 320,000;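 active = inhibition above the screen-wide mean plus 3 SD, limit set per campaign, cut at about 26% in these data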
GSTO1 inh = inhibitors of recombinant GSTO1, primary screen, counter-screen for RBBP9 inhibitor project, biochemical, fluorescence polarization | AID 1974, 2009 | Glutathione S-transferase omega-1 (Homo sapiens), P78417 | inhibition, % at 5.96 µM | hit rate 1.1% among 300,000 | activity-based probe fluorescence polarization;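 active = inhibition above the campaign mean inhibition plus 3 SD, cut at about 35% in these data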
PME-1 primary = PME-1 inhibitors via competitive probe labeling, primary screen, biochemical, fluorescence polarization, FP-Rh probe, HTS | recombinant PME-1 | inhibition, % at 5.9 µM | hit rate 0.53% among 320,000 | AID 2130, 2009;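 active = inhibition above the campaign mean of all compounds plus 3 SD, cut at about 26% in these data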;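 note: competitive labeling of PME-1 active site by serine hydrolase directed probe; inhibitors block probe labeling so polarization falls and inhibition rises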
GSTO1 inh conf = GSTO1 inhibitor hit confirmation, counter-screen for RBBP9 inhibitor project, biochemical, fluorescence polarization, triplicate. shares compounds with GSTO1 inh. AID 2176, 2009. hit rate 54% among 2,400. inhibition, % at 5.96 µM. recombinant GSTO1, probe fluorescence polarization;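 active = inhibition above the primary screen's cutoff, its mean inhibition plus 3 SD, cut at about 35% in these data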;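 note: loss of polarization as inhibitors block binding of rhodamine sulfonate ester activity probe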
GSTO1 recomb ABPP = inhibitors of purified human GSTO1, late-stage follow-up, biochemical, gel ABPP, SE-Rh probe, percent inhibition. shares compounds with GSTO1 inh. recombinant GSTO1, gel ABPP SE-Rh probe fluorescence. inhibition, % at 1 µM. hit rate 30% among 130. AID 463110, 2010;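 active = inhibition of the enzyme GSTO1 above about 75%, limit read from the data; inactive = inhibition below that limit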
PAD4 FP conf = human PAD4 inhibitors, confirmation, biochemical, fluorescence polarization. inhibition, % at 6.36 µM. recombinant PAD4, RCA probe fluorescence polarization. hit rate 28% among 1,200. AID 488796, 2010. shares compounds with PAD4 FP inh;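 active = mean inhibition across replicates above the hit cutoff set by the earlier primary screen, cut at about 15% in these data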;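 note: inhibitors block active-site labeling by the probe so polarization falls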
Of the large screens only hits and unclear results are named; the others gave an inactive call (follow-up assays come after a bar, where shown).

CC(C)Oc1cccc(C(=O)C2CCCN(C(=O)c3cncs3)C2)c1 (stereo unspecified)	none
CN(C(=S)Nc1ccc(Oc2ccccc2)cc1)c1ccc(O)cc1	PAD4 FP inh 25, GSTO1 inh 79 | GSTO1 inh conf inactive | PAD4 FP conf inactive
O=C(CN1C(=O)CNC1=O)Nc1cc(Cl)cc(Cl)c1	none (no result: LYPLA1 counter, Fam108B inh, LYPLA2 inh, GSTO1 inh, PME-1 primary)
CC1CCCC(NC(=O)c2ccc(F)c(S(=O)(=O)N3CCOCC3)c2)C1C (stereo unspecified)	none
CN(CC(=O)Nc1ccc(F)cc1)C(=O)CN1C(=O)NC2(CCCc3ccccc32)C1=O (stereo unspecified)	none
CN(C(=S)Nc1cccnc1)c1ccc(O)cc1	PAD4 FP inh 31, GSTO1 inh 83 | GSTO1 inh conf inactive | PAD4 FP conf inactive
O=C(Nc1ccccc1Cl)c1c(F)c(F)c(F)c(F)c1F	none
O=C(OCn1ncc(Cl)c(Cl)c1=O)c1ccccc1Cl	PAD4 FP inh 28, GSTO1 inh 48 | GSTO1 inh conf inactive | PAD4 FP conf 29
O=C1c2ccccc2C(=O)c2c1cccc2N1CCCC1	PAD4 FP inh 28, GSTO1 inh 56 | GSTO1 inh conf inactive | PAD4 FP conf inactive
CN(C)c1ccc(N/C=C/C(=O)c2ccco2)cc1	PAD4 FP inh 23, GSTO1 inh 61 | GSTO1 inh conf inactive | PAD4 FP conf inactive
C=CCOc1c(Cl)cc(CNc2ccc(N(C)C)cc2)cc1OC	PAD4 FP inh 25, GSTO1 inh 77 | GSTO1 inh conf inactive | PAD4 FP conf inactive
CC(=O)c1ccc(N2Cc3ccccc3/C2=N\C(=O)Nc2ccccc2)cc1	none
CC(C)C(=O)Nc1ccc(N2CCOCC2)c(S(=O)(=O)Nc2ccccc2Cl)c1	none (no result: LYPLA1 counter, Fam108B inh, LYPLA2 inh, GSTO1 inh, PME-1 primary)
O=C(N/N=C\c1ccc(-c2ccccc2[N+](=O)[O-])o1)C1COc2ccccc2O1 (stereo unspecified)	PAD4 FP inh 29, GSTO1 inh 66 | GSTO1 inh conf 47 | PAD4 FP conf inactive
Nc1c(C(=O)Nc2ccccc2Cl)nnn1-c1ccc2c(c1)OCCO2	none
CC1(C)N([O-])c2cc([N+](=O)[O-])ccc2[N+]1=O	PAD4 FP inh 30, GSTO1 inh 82 | GSTO1 inh conf 42 | PAD4 FP conf 15
Cc1ccc(Cn2c(C(C)Nc3nc(-c4ccc(Cl)c([N+](=O)[O-])c4)cs3)nc3cc(C(F)(F)F)ccc32)cc1 (stereo unspecified)	none
Cc1[nH][nH]c(=O)c1C(c1ccc(-c2cccc(Cl)c2)o1)c1c(C)[nH][nH]c1=O	PAD4 FP inh 44, GSTO1 inh 72 | GSTO1 inh conf 57 | PAD4 FP conf 36
O=S(=O)(Nc1cc(Sc2cccc3cccnc23)c(O)c2ccccc12)c1ccc(F)cc1	PAD4 FP inh 29, GSTO1 inh 57 | GSTO1 inh conf inactive | PAD4 FP conf inactive
O=C(Cn1ncc(Cl)c(Cl)c1=O)c1ccc(Cl)cc1	none
COc1cc(C(C[N+](=O)[O-])c2c(C)cc3ccccn23)ccc1O (stereo unspecified)	PAD4 FP inh 60, GSTO1 inh 39 | GSTO1 inh conf inactive | PAD4 FP conf inactive
CN(C)c1ccc(C=Nc2ccc(N(C)C)cc2)cc1	PAD4 FP inh 32, GSTO1 inh 78 | GSTO1 inh conf inactive | PAD4 FP conf inactive
Cc1[nH][nH]c(=O)c1C(c1ccc(-c2ccccc2C(=O)O)o1)c1c(C)[nH][nH]c1=O	PAD4 FP inh 51, GSTO1 inh 70 | GSTO1 inh conf inactive | PAD4 FP conf inactive
COc1cc2c(cc1NC(=O)c1ccncc1)oc1ccccc12	none
Cc1ccc2nc(C3CCCCC3)[nH]c2c1	none
CCOc1cc(CNc2ccc(N(C)C)cc2)cc(Br)c1OCC(=O)NC(C)(C)C	PAD4 FP inh 23, GSTO1 inh 81 | GSTO1 inh conf inactive | PAD4 FP conf inactive
CCCCn1c(N)c(N(CC(C)C)C(=O)CSc2n[nH]c(-c3ccc(C)cc3)n2)c(=O)[nH]c1=O	none
O=C(COc1ccccc1)N[C@@H]1c2ccccc2CC[C@H]1OCc1ccccc1	none (no result: LYPLA1 counter, Fam108B inh, LYPLA2 inh, GSTO1 inh, PME-1 primary)
COc1ccc(N(C)S(=O)(=O)c2cccc(C(=O)OCC(=O)NCc3ccccc3OC)c2)cc1	none
CC1=NN(c2ccccc2)C(=O)/C1=C\c1sccc1C	none
COc1ccc(CCn2c(N)c(C#N)c3nc4ccccc4nc32)cc1OC	PAD4 FP inh 24, GSTO1 inh 57, PME-1 primary 34 | GSTO1 inh conf inactive | PAD4 FP conf inactive
Cc1cc(=O)n(-c2ccccc2Cl)[nH]1	PAD4 FP inh 33, GSTO1 inh 48 | GSTO1 inh conf inactive | PAD4 FP conf inactive
Cc1c(C(=O)Nc2ccc(S(=O)(=O)N(C)C3CCN(C)CC3)cc2)oc2c(Cl)cccc12	none
COc1cccc(CN(C)C(=O)[C@@H](NC(=O)c2ccc(C)cc2)C(C)C)c1	none
Cc1ccc2c(c1)c(=O)c1c3n2CCN(C(=O)CCl)C3CC1 (stereo unspecified)	PAD4 FP inh 30, GSTO1 inh 66 | GSTO1 inh conf 80 | GSTO1 recomb ABPP inactive | PAD4 FP conf inactive
CC(C)(C)c1ccc(Cn2c(=O)cnc3ccccc32)cc1	none
COc1ccc(OC)c(Nc2cc3ccccc3c(=O)[nH]2)c1	PAD4 FP inh 39, GSTO1 inh 71 | GSTO1 inh conf inactive | PAD4 FP conf inactive
CN(CC(=O)Nc1ccc(F)cc1)C(=O)c1ccc(N2C(=O)CCC2=O)cc1	none (no result: Fam108B inh, GSTO1 inh)
O=[N+]([O-])c1cc(Br)c(O)c(C=Nc2ccc(N3CCOCC3)cc2)c1	PAD4 FP inh 54, GSTO1 inh 72 | GSTO1 inh conf inactive | PAD4 FP conf inactive
CC(=O)N(C1=C(N2CCOCC2)C(=O)c2ccccc2C1=O)c1ccc(C(=O)O)cc1	PAD4 FP inh 17, GSTO1 inh 61 | GSTO1 inh conf 55 | PAD4 FP conf inactive
CCCCC1=CC2=CC(=O)C(C)(OC(=O)CC)C(=O)C2=CN1CCc1ccccn1 (stereo unspecified)	none
